# According to PubChem BioAssay (EPA / NIEHS):
# Results filed as inconclusive are left out. Activity calls are given as the source filed them. The calls were made as follows: active = hit-call score of the fitted dose curve at least 0.9, where 1 is the maximum; inconclusive = response in the unintended direction; inactive = score below 0.9.
# Target: Cellular tumor antigen p53 (Homo sapiens) (UniProt P04637)
# Assay: TOX21_p53_BLA_p2_ratio: Tox21 HCT-116 p53 Agonism Beta-lactamase Assay, Ratio, Phase 2 (AID 2283592)
# Description: TOX21_p53_BLA_p2 is a cell-based, single-readout assay that uses HCT116, a human intestinal cell line, […] in a 1536-well plate.TOX21_p53_BLA_p2_ratio is an assay readout measuring reporter gene via receptor activity and designed using inducible reporter (beta lactamase induction) detected with GAL4 b-lactamase reporter gene. The signal is derived from the ratio of cleaved (ch2) to uncleaved (ch1) reporter gene substrate used as the measure of target activity.Data from the assay component TOX21_p53_BLA_p2_ratio was analyzed into 1 assay endpoint. This assay endpoint, TOX21_p53_BLA_p2_ratio, was analyzed in the positive analysis fitting direction relative to DMSO as the negative control and baseline of activity. Using a type of inducible reporter, gain-of-signal activity can be used to understand changes in the reporter gene as they relate to the gene TP53. Furthermore, this assay endpoint can be referred to as a primary readout, because this assay has produced multiple assay endpoints and this ratio serves a reporter gene function to understand target activity. To generalize the intended target to other relatable targets, this assay endpoint is annotated to the DNA binding intended target family, where the subfamily is tumor suppressor.
# Thawing Method: Place 14 mL of pre-warmed thaw medium into a 15 mL of conical tub. Remove the vial of cells to be thawed from liquid nitrogen and thaw rapidly by placing at 37C in a water bath with gentle agitation for 1-2 minutes. Decontaminate the vial by wiping with 70% ethanol before opening in a biological safety cabinet. Transfer the vial contents drop-wise into 14 mL of thaw medium in a sterile 15-mL conical tub. Centrifuge cells at 900 rpm for 4 minutes and resuspend in thaw medium. Transfer contents to the T75 tissue culture flask containing Thaw Medium and place flask in a humidified 37C/5% CO2 incubator. Switch to growth medium at first passage.Propagation Method: Aspirate medium, rinse once in DPBS, add 0.25% Trypsin/EDTA and swirl to coat the cell evenly. Add an equal volume of Growth Medium to inactivate Trypsin after 2-3 minutes incubation at 37C. Centrifuge cells at 900 rpm for 4 minutes and resuspend in growth medium. Cell should be passage or fed at least twice a week.Assay Protocol: Harvest cells from culture in growth medium and resuspend in assay medium. 2.2 Dispense 4000 cells/5 uL/well into 1536-well black/clear bottom plates using a Multidrop dispenser. After the cells were incubated at 37C for 5 hours, 23 nL of compounds dissolved in DMSO were transferred to the assay plate by a PinTool resulting in a 217-fold dilution. Incubate the plates for 16 hours at 37C, 5% CO2. Add 1 uL of 6X LiveBLAzer FRET B/G (CCF4-AM) Substrate Mixture to each well using a BioRAPTR dispenser and incubate the plates at room temperature for 2 hours. Measure fluorescence intensity at 460 and 530 nm emission and 405 nm excitation by an Envision detector. Data is expressed as the ratio of 460nm/530nm emissions. Add 4 uL of Cell-titer Glo to each well using BioRAPTR and incubate the plates at room temperature for 2 hours. Measure fluorescence intensity by a VewLux plate reader.
# Chain of Cellular tumor antigen p53 (Homo sapiens) (P04637 whole entry, looked up): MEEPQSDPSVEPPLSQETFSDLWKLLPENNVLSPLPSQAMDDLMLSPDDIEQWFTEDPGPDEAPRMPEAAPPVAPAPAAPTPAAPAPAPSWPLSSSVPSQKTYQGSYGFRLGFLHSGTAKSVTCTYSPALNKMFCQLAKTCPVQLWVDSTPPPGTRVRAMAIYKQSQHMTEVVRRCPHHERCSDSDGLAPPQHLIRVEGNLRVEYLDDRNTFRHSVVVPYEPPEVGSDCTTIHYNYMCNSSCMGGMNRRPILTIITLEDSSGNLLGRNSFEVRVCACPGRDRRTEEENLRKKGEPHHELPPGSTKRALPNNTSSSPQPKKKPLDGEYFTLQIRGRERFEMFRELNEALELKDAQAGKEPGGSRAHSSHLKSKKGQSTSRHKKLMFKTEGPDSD
Compound,outcome,AC50
CC1COc2c(N3CCN(C)CC3)c(F)cc3c(=O)c(C(=O)O)cn1c23 (stereo not given),inactive,–
CN(C)CC[C@@H](c1ccc(Cl)cc1)c1ccccn1,inactive,–
CS(=O)(=O)c1ccc([C@@H](O)[C@@H](COC(=O)CN)NC(=O)C(Cl)Cl)cc1,inactive,–
CCCCCCCC/C=C\CCCCCCCC(=O)OCCCC,inactive,–
Cc1ccco1,inactive,–
Cc1cc(O)ccc1N,inactive,–
CCc1ccc(C(=O)C(C)CN2CCCCC2)cc1 (stereo not given),inactive,–
Cc1ccc(N(CC2=NCCN2)c2cccc(O)c2)cc1,–,31 µM (active)
Cc1c[nH]c2ccccc12,inactive,–
CCC(C=O)CC,inactive,–
CC(CN(C)C)CN1c2ccccc2CCc2ccccc21 (stereo not given),inactive,–
CCC(CO)(CO)[N+](=O)[O-],inactive,–
CC(C)(O)c1ccccc1,inactive,–
CC1OCCC1=O (stereo not given),inactive,–
O=C(c1ccc2c(c1)C(=O)OC2=O)c1ccc2c(c1)C(=O)OC2=O,inactive,–
OCc1c2ccccc2cc2ccccc12,inactive,–
Nc1ccc2cc(S(=O)(=O)O)ccc2c1,inactive,–
O=Cc1ccc(C(=O)O)cc1,inactive,–
Cc1scc2c1N(C(=O)CN1CCN(C)CC1)c1ccccc1NC2=O,inactive,–
C=CC[N+]1([C@H]2C[C@H]3[C@@H]4CC[C@H]5C[C@H](O)[C@@H](N6CCOCC6)C[C@]5(C)[C@H]4CC[C@]3(C)[C@H]2OC(C)=O)CCCC1,inactive,–

Compound,outcome,AC50
C=CC[N@@+]12CC[C@@]34c5ccccc5N5/C=C6/[C@H]7C[C@H]8[C@@]9(CC[N@@+]8(CC=C)C/C7=C/CO)c7ccccc7N(/C=C(/[C@@H](C[C@@H]31)/C(=C\CO)C2)[C@H]54)[C@@H]69,inactive,–
COc1cc2nc(N3CCN(C(=O)c4ccco4)CC3)nc(N)c2cc1OC,inactive,–
CN(CCOc1ccc(NS(C)(=O)=O)cc1)CCc1ccc(NS(C)(=O)=O)cc1,inactive,–
COC(=O)CC[C@H](N)C(=O)O,inactive,–
O=C1OC(=O)c2cccc3cccc1c23,inactive,–
C[C@@H](c1ncncc1F)[C@](O)(Cn1cncn1)c1ccc(F)cc1F,inactive,–
Cc1cc(NC(=O)C2=C(O)c3ccccc3S(=O)(=O)N2C)no1,inactive,–
COc1ccc(C2(C#N)CCC(C(=O)O)CC2)cc1OC1CCCC1 (stereo not given),inactive,–
CCN(CC)CC(=O)Nc1c(C)cccc1C,inactive,–
CCCn1cc[n+](C)c1C,inactive,–
O=C(Oc1ccccc1C(=O)O)c1ccccc1O,inactive,–
NNc1nnc(NN)c2ccccc12,inactive,–
Cc1ccc2cccnc2c1,inactive,–
Nc1ccc(N=Nc2ccc(N)cc2)cc1,inactive,–
CC(CO)CO,inactive,–
COc1cc(C(=O)NCCCCCC(=O)O)cc(OC)c1OC,inactive,–
CC(C)(C)C(=O)OCC(=O)[C@H]1CC[C@H]2[C@@H]3CCC4=CC(=O)CC[C@]4(C)[C@H]3CC[C@]12C,inactive,–
O=CC1CC=CCC1 (stereo not given),inactive,–
C[C@]12CC[C@@H]3c4ccc(OC(=O)c5ccccc5)cc4CC[C@H]3[C@@H]1CC[C@@H]2O,inactive,–
NC(=O)Cc1cccc(C(=O)c2ccccc2)c1N,inactive,–
